What all share (assay): NCI-60 one-dose screen, 48 h (100 = growth as untreated, 0 = no growth, -100 = all killed)
Conditions in all cases: 10 µM unless noted

In assay [1] the test system is NCI-H23 lung.
For assay [2], the system named is NCI-H226 lung.
In assay [3] the test system is NCI-H322M lung.
Assay [4] relates to HOP-62 NSCLC.
In assay [5] the test system is NCI-H460 lung.
Assay [6] deals with NCI-H522 lung.
The test system of assay [7] is A549/ATCC NSCLC.
For assay [8], the system named is 786-0 renal.
Assay [9] relates to COLO 205 colon.
Assay [10] deals with DU-145 prostate.
Assay [11] has as its system K-562 leukemia.
The test system of assay [12] is MALME-3M melanoma.
For assay [13], the system named is MDA-MB-231 breast.
Assay [14] deals with RXF 393 renal.
The subject of assay [15] is SF-268 CNS.
Assay [16] relates to SF-295 CNS.
Assay [17] relates to SF-539 CNS.
For assay [18], the system named is UACC-257 melanoma.
Assay [19] relates to M14 melanoma.

This is part of a sample that, as a whole, favours compounds with a hit. Of some 83,000 tested, about 20% had one in any assay.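 Percent growth is the endpoint: 0 to 100 indicates growth inhibition (40 means 60% inhibition), 0 means no net growth, and negative values indicate cell death.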 Unmarked numbers belong to inactive results. The source made the active and inactive calls. Rule for the calls: active = growth percent below 10; inactive = the rest.

Turning to `C#CCNc1nc(NCCNC(=O)CCl)nc(N(C)CCCCc2ccccc2)n1`, the growth was 84.7% in [1]; 71% in assay [2]; 96.4% in assay [3]; 94.3% in assay [4]; 107% in assay [5]; 25.4% in assay [6]. For the same compound, the growth was 119% in assay [7]; 97.5% in [8]; 91.2% in [9]; 101% in [10]; 95.1% in [11]; 60.3% in assay [12]. Besides, the growth in assay [13] was 90.7%; in assay [14], 93.5%; in assay [15], 94%; in assay [16], 99.4%; in assay [17] it was 106%; in [18], 113%. The growth in assay [19] is 78.5%.
Turning to `CN(C)CCCn1c(=O)c2cc([N+](=O)[O-])ccc2c2cnc3[nH]ccc3c21`, the growth in assay [1] is 58.8%; in assay [2] it was 44.3%; in [3], 46.3%; in assay [4], 45.1%; in assay [5] it was 17.3%; in assay [6], 17.9%. For the same compound, the growth was 41.5% in assay [7]; 7.2% (active) in assay [8]; 28% in [9]; 50.5% in assay [10]; -32.4% (active) in assay [11]; 68.8% in assay [12]. The growth was 65.5% in assay [13]; 56.3% in [14]; 45.9% in assay [15]; 43.9% in assay [16]; 50.9% in [17]; 87.2% in [18]. The growth in [19] is 67.6%.
As to `CC(C)(CCc1ccccn1)C(=O)CCCc1ccccn1`, the growth was 106% in [1]; 104% in assay [2]; 116% in [3]; 105% in assay [4]; 106% in assay [5]; 108% in [6]. Besides, the growth in [7] was 99%; in [8] it was 99.9%; in [9], 96.4%; in assay [10] it was 109%; in assay [11], 95%; in assay [12] it was 70.4%. Moreover, the growth in assay [13] was 96.2%; in assay [14], 117%; in assay [15], 105%; in assay [16], 120%; in assay [17] it was 114%; in assay [18], 109%. For the same compound, the growth in assay [19] was 98.7%.
`O=C(O)C(CCc1ccccc1)NCc1ccccc1` (configuration not stated): the growth in assay [1] is 94.9%; in assay [2], 106%; in [3], 103%; in assay [4], 93.3%; in [5] it was 116%; in [6], 87%. Also, the growth in assay [7] was 99.7%; in assay [8] it was 100%; in assay [9] it was 97.3%; in assay [10], 95.7%; in assay [11], 113%; in [12], 89.8%. Besides, the growth in [13] was 91.4%; in assay [14], 128%; in assay [15], 98.4%; in assay [16], 103%; in assay [17] it was 89.8%; in assay [18], 99.4%. The growth in assay [19] was 79.6%.
For the compound `Oc1ccc(-c2nc3ccccc3s2)cc1CN(Cc1ccccn1)Cc1ccccn1`, the growth is 17.5% in assay [1]; 5.38% (active) in assay [2]; 9.63% (active) in assay [3]; 10.9% in assay [4]; 2.66% (active) in [5]; -7.33% (active) in [6]. Also, the growth in assay [7] was 2.38% (active); in [8] it was -3.75% (active); in assay [9], 16%; in [10], 24.2%; in assay [11], 11.8%; in assay [12] it was 8.24% (active). Besides, the growth in assay [13] is 25.3%; in assay [14] it was 40.5%; in [15], 17.7%; in [16], 13.5%; in [17], 3.91% (active); in [18], -0.146% (active). Also, the growth in assay [19] is -29.7% (active).
In the case of `CC1=C(/C=C/C(C)=C/C=C(C(=O)O)\C(C)=C\C(=O)O)C(C)(C)CCC1`, the growth was 101% in assay [1]; 112% in [2]; 103% in [3]; 108% in [4]; 104% in assay [5]; 77.9% in assay [6]. The growth is 93.7% in assay [7]; 99.5% in assay [8]; 112% in assay [9]; 109% in assay [10]; 87% in assay [11]; 128% in assay [12]. Further, the growth in assay [13] was 98.6%; in assay [14] it was 106%; in assay [15], 100%; in [16] it was 130%; in [17], 93.6%; in [18] it was 92.4%. In assay [19], the growth was 101%.
As to `O=S(=O)(Nc1ccc2ccccc2c1)N1CCCCC1`, the growth in assay [1] was 56.6%; in assay [2] it was 75.9%; in [3], 92.8%; in assay [4] it was 62.9%; in assay [5], 65.5%; in assay [6], 2.32% (active). The growth was 68.9% in assay [7]; 70.3% in [8]; 69.9% in assay [9]; 78.4% in assay [10]; 41.4% in assay [11]; 63.3% in [12]. In addition, the growth in assay [13] is 71.8%; in assay [14], 68.3%; in assay [15] it was 61.3%; in assay [16], 64%; in [17] it was 70.2%; in assay [18] it was 61.1%. In assay [19], the growth is 38.6%.
In the case of `CCC(=O)NC1=C(Cl)C(=O)C(NC(=O)CC)=C(Cl)C1=O`, the growth in assay [1] is 94%; in [2], 113%; in assay [3] it was 107%; in assay [4], 111%; in [5] it was 108%; in [6] it was -82.7% (active). Moreover, the growth in [7] was 103%; in assay [8], 105%; in assay [9], -91.4% (active); in assay [10], 44.3%; in [11], -24.3% (active); in [12], -63.4% (active). Besides, the growth is 91.6% in assay [13]; 39.9% in assay [14]; 118% in assay [15]; 137% in assay [16]; 117% in assay [17]; 107% in assay [18]. Further, the growth in assay [19] is 93.7%.
